Laboratory results taken from PubChem BioAssay AID434973 (Sanford-Burnham Center for Chemical Genomics, 2010).
About 4,900 (1.5%) of roughly 330,000 compounds were called active.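 The calls were made as follows: active = inhibition above about 50% at the single test dose (limit read from the data); inactive = the rest.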 What follows is part of a selection rich in actives, with near analogues and random picks from the rest.

Target: Sentrin-specific protease 7 (Homo sapiens) (UniProt Q9BQF6)
Experiment: blockers of human SENP7 peptidase activity – biochemical, luminescence, uHTS, primary screen (AID 434973);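 also: plate controls were DMSO with enzyme for no effect and no enzyme buffer wells for full effect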
Settings: recombinant SENP7, Z-RLRGG-aminoluciferin luminescence, 40 min; at 5 µM; stronger effect = higher value

inhibition, active:
Cc1ccc(N/C=C/C(=O)c2ccccc2)cc1C 91.8%
Oc1ccccc1-c1cc(-c2ccc(Cl)cc2)n[nH]1 92%
c1ccc(-c2cc(-c3ccccc3)[nH]n2)cc1 54.4%
Clc1ccc(Nc2ccc3ccccc3n2)cc1 89.6%
O=C(Nc1ccccc1)c1ccc2c(c1)OCO2 88.5%
O=c1c2ccccc2ncn1/N=C/c1ccccc1 88.5%
COc1cccc(C(=O)c2cc3ccc(O)cc3oc2=O)c1 100%
O=C(Nc1nc2ccc([N+](=O)[O-])cc2s1)c1ccncc1 85.8%
O=C(Nc1ccc2sc3ccccc3c(=O)c2c1)c1ccccc1Cl 51.8%
Cc1cccc(NC(=O)c2ccc3ccccc3n2)n1 78.7%
O=C(Nc1ncc([N+](=O)[O-])s1)C1COc2ccccc2O1 (configuration not stated) 96.7%
CC(=NCc1ccco1)c1c(C(F)(F)F)[nH]n(-c2nc3ccccc3s2)c1=O 98.9%

inhibition, inactive:
CCc1ccc(-c2cc(C(=O)NCc3ccco3)c3ccccc3n2)s1 6.27%
Cn1c(CCc2ccccc2)nnc1SCC(N)=O 0.317%
COc1cc(OC)cc(-c2nc(=S)n3ccsc3n2)c1 0.18%
C=CCOc1ccc(/C=C/C(=O)OCC(=O)NC(C)c2ccc(F)cc2)cc1 (configuration not stated) -12.8%
CCc1ccc(OCC(O)CN2CCN(CCO)CC2)cc1 (configuration not stated) 7.06%
Cn1c(COc2ccc(Cl)cc2)nc2ccccc2c1=O -3.98%
COc1ccc(S(=O)(=O)N2CCOC2CNC(=O)C(=O)NCc2ccc(F)cc2)cc1 (configuration not stated) 2.2%
COc1ccccc1-c1oc2ccccc2c1C#CCCCCO 5.54%
CC(C)(C)C1CCC(OC(=O)CCC(=O)Nc2ccccc2)CC1 (configuration not stated) 3.21%
COc1ccccc1N(CC(=O)N/N=C(\C)c1ccccc1O)S(=O)(=O)c1ccc(C)cc1 3.18%
COc1cc(SC)ccc1C(=O)NNC(=O)C1COc2ccccc2O1 (configuration not stated) 5.69%
Cc1cccc(NC(=O)c2ccc3nsnc3c2)c1C 2.56%
CC(=O)Oc1ccc2c(c1)C(=O)c1ccccc1C2=O 12.2%
CC(=O)Nc1ccc(/C=C/C(=O)c2ccccc2)cc1 -13.6%
CCc1ccccc1OCC(=O)Nc1ccc(C)c(S(=O)(=O)N2CCCCCC2)c1 1.37%
Cc1ccc(CNC(=O)Cn2cnc3c(NCc4ccccc4)ncnc32)o1 -4.15%
CC(C)CCN1NC2(CCC(C)CC2)NC1=S (configuration not stated) -7.22%
O=C(CCn1ccc([N+](=O)[O-])n1)Nc1nccs1 0.106%
O=C(COc1ccccc1O)NC1CCCC1 -1.19%
CC(C)(C)SCCNC(=O)c1cccc([N+](=O)[O-])c1 0.866%
CCO[C@@H]1OC(C(=O)NC2CC2)=C[C@H](C)[C@H]1CCCO 6.12%
O=c1onc(-c2c(F)cccc2F)n1-c1ccccc1Cl -2.38%
CCN(C(=O)C1CCCN(c2nc(-c3ccc(OC)cc3)no2)C1)c1ccc(OC)cc1 (configuration not stated) -0.167%
Cc1ccc(Nc2nnc(SC(C)C(=O)NC3CC3)s2)cc1 (configuration not stated) 7.35%
CCNc1nc(N)nc(-c2cc(Cl)ccc2OC)n1 3.35%
O=C(Oc1ccccc1)Oc1ccc2c(c1)oc(=O)c1ccccc12 11.6%
CCCCCc1ccc(-c2ccc(OCC)cc2)nc1 11.8%
CCCCNC(=O)OC(C)CNC(=O)OC (configuration not stated) -1.91%
COc1ccc(NC(=O)c2ccco2)cc1NC(=O)c1ccc(C#N)cc1F 1.99%
COc1c(F)c(F)c(-c2csc(N)n2)c(F)c1F -8.1%
Cc1ccccc1Nc1c([N+](=O)[O-])ccc2nonc12 -0.26%
CCOC(=O)CCP(=O)(O)C(O)(c1ccccc1)c1ccccc1 -5.54%
O=C(Nc1nc(-c2cccnc2)cs1)c1ccccc1F 28.5%
COC(=O)c1oc2ccc(Br)cc2c1NC(C)=O -6.53%
COc1ccc(N(CC(=O)NC2CCCCC2)C(=O)CNC(=O)c2ccco2)c(OC)c1 6.97%
O=C(O)CCCN1C(=O)c2ccccc2Sc2ncccc21 -1.32%
COc1cc(CNC2CCCCC2)c(Br)cc1OC1CCCC1 -2.57%
COc1ccccc1-c1nnc(NC(=O)c2ccc3ncsc3c2)o1 4.87%
CC(=O)Nc1ccc(S(=O)(=O)N2CCC(C(=O)N[C@@H](Cc3ccccc3)C(=O)O)CC2)cc1 -6.11%
CC(C)(C)NC(=O)NCc1ccco1 -4.67%
CC(C)(C)NS(=O)(=O)c1ccc(NC(=O)C2CCCO2)cc1 (configuration not stated) 3.51%
COc1ccc(CNC(=O)C2CCC(CNc3c(N4CCOCC4)c(=O)c3=O)CC2)cc1 (configuration not stated) -10.4%
COc1ccccc1N(CC(=O)Nc1ccccc1C(=O)N1CCCC1)S(C)(=O)=O 5.42%
O=C(CN1CCOC1=O)N1CCCC(Nc2ccc(F)c(F)c2)C1 (configuration not stated) 1.33%
COc1cccc(NC(=O)CCNS(=O)(=O)c2ccc3c(c2)oc(=O)n3C)c1 7.4%
C=CCN(c1ccc(C(=O)Nc2cc(C)cc(C)c2)cc1)S(C)(=O)=O 6.36%
COc1ccc(C/C(C)=N/NC(=O)c2cc(C)oc2C)cc1 -5.26%
COC(=O)c1ccc(NCC(=O)N2CCCCCC2)cc1 -4.94%
CNC(=O)c1c(NC(NC(=O)c2ccco2)C(=O)c2ccc(Cl)cc2)sc2c1CCCC2 (configuration not stated) 3.25%
CCCc1ccc(OCCNC(=O)c2ccco2)cc1 -0.541%
